Screens from PubChem.
A selection: hits, their analogues and other compounds. The true share with any hit is near 11%.
Pf growth 96h: P. falciparum growth inhibition at 96 hours; P. falciparum luciferase reporter growth, 96 h; Potency, µM (top dose mostly 28.7 µM), for the others: top-dose activity change, negative = inhibition, hits mostly inhibitors; actives 6.9% (n = 320,000)
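Parasite growth measured via integrated firefly luciferase reporter in P. falciparum. Infected erythrocytes at 2% hematocrit, 0.05% parasitemia final were treated 96 hours at 37 C under 5% CO2, and luminescence was read.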
AmpC no deterg: blocks E. coli AmpC beta-lactamase in detergent-free assay; actives 0.52% (n = 330,000); AmpC nitrocefin hydrolysis, absorbance 480 nm, 0.0001% Triton; AID 485341; Potency, µM (titrated, usually from 57.1 µM), without a hit: at the highest dose activity change, negative = inhibition, actives largely listed as inhibitors;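 further: plate controls were no compound for no effect and no enzyme for full effect; nearly all actives have a fitted effect of over 20% in size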
Target sequence (P00811 whole entry, looked up): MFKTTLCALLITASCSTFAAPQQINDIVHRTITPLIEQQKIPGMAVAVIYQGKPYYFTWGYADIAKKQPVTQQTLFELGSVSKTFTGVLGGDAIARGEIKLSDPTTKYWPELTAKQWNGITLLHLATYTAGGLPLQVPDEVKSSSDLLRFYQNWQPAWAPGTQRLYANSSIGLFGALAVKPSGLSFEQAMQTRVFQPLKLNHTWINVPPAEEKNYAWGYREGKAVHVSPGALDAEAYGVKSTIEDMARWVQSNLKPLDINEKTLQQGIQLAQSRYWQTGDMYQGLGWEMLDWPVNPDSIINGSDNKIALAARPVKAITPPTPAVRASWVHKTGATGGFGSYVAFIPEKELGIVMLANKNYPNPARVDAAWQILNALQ
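AmpC (5.3 nM in the dispensed reagent) in 20 mM phosphate pH 7.0 with 0.01% (detergent screen) or 0.0001% Triton X-100 was preincubated with compounds for 15 min at room temperature. Nitrocefin was then added from an 800 uM solution, and hydrolysis was followed at 480 nm.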
AmpC detergent: blocks E. coli AmpC beta-lactamase in detergent assay | P00811 | AmpC hydrolysis of nitrocefin, absorbance 480 nm, 0.01% Triton | Potency, µM (doses to about 114 µM), inactives show at the top dose activity change, negative = inhibition, most hits filed as inhibitors | actives 0.041% (n = 370,000) | AID 485294;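 further: 0% = no-compound wells and -100% = no-enzyme wells; nearly all actives have a fitted effect of over 25% in size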
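20 mM phosphate pH 7.0 + 0.01% (detergent screen) or 0.0001% Triton X-100; 5.3 nM AmpC reagent; cpd preinc 15 min RT; nitrocefin (800 uM stock) to start; A480 q20 s × 4 min; Activity was normalised to no-enzyme and no-compound control wells.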
AMA1-RON2 inh: inhibitors of Plasmodium falciparum AMA1-RON2 interaction | AID 720542 | AlphaScreen AMA1-biotinylated RON2 peptide binding | Potency, µM (top dose mostly 58.2 µM), for the others: top-dose activity change, negative = inhibition, most hits filed as inhibitors | actives 0.2% (n = 360,000);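 further: 0% = vehicle wells and -100% = peptide control; nearly all actives have a fitted effect of over 45% in size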
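AMA1 (3D7) with his tag at 25 nM final met compounds first, then biotinylated RON2 peptide at 25 nM; detection used donor plus acceptor beads, 10 µg/mL apiece, read by AlphaScreen after 30 min at room temperature.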
HCV inh: blocks hepatitis C virus | Huh7.5.1 HCVcc-Cre infection, luciferase reporter, 44 h | Potency, µM (titrated, usually from 41.8 µM), for inactives: top-dose activity change, negative = inhibition, hits mostly inhibitors | actives 3.4% (n = 340,000) | AID 651820
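Reporter virus HCVcc-Cre (~0.5 moi) infects cells exposed to compound; seeding density 1,000 cells/well with 4 h settling beforehand. Luminescence, 15 sec read, taken 44 h post-infection following a 15 min RT substrate incubation.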
Pf growth 48h: P. falciparum growth inhibition at 48 hours (one generation). P. falciparum luciferase growth in erythrocytes, 48 h. Potency, µM (doses to about 28.7 µM), for inactives: at the top dose activity change, negative = inhibition, hits mostly inhibitors. actives 5.9% (n = 310,000). AID 504832
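Luminescence readout; reporter = integrated firefly luciferase in P. falciparum. RBC culture at 2% hematocrit, 0.1% parasitemia final, 37 C/5% CO2; decreased signal taken as growth inhibition.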
Starred values were filed as active, the others as inactive; [ ] = dose if it differs, or a comment. The call rests on the fitted dose curve; in most records, active means well fitted curve in the direction sought with a large enough effect; inconclusive means small, poorly fitted or top-dose-only effect, or another doubt; inactive means no such curve, though single readings can be large; an effect the other way counts as inactive or inconclusive. Unless noted, on the % scale 0 is the no-effect control and ±100 the full control effect; potency means the concentration at half of the fitted maximal effect.

What do the screens show for `COc1ccccc1NC(=O)C1=C(C)Nc2nc(SCc3ccccc3C)nn2C1CC(C)C` (stereo not drawn)?
AmpC detergent: -3%

Results for O=C(Nn1cnnc1)C1Cc2ccccc2CN1S(=O)(=O)c1ccc(F)cc1 (stereo not drawn) ?
Pf growth 96h: 8.3µM*; AmpC no deterg: -3%; AmpC detergent: -5%; AMA1-RON2 inh: 1%; HCV inh: -5%; Pf growth 48h: 16%

How did Cc1cccc2nc(CSc3nc4[nH]ncc4c(=O)n3-c3ccccc3Cl)cc(=O)n12 do in these assays?
Pf growth 96h: 9.3µM*; AmpC no deterg: 23%; AmpC detergent: inconclusive; AMA1-RON2 inh: 6%; HCV inh: inconclusive; Pf growth 48h: 9.3µM*

Results for COc1ccccc1NC(=O)N1CCN(c2cccc(C(F)(F)F)c2)CC1 ?
AmpC no deterg: 52%; AmpC detergent: inconclusive; AMA1-RON2 inh: -5%; HCV inh: 11µM*; Pf growth 48h: -25%

Results for CCn1ccnc1CN1CCCC(C(=O)c2cc(Cl)ccc2OC)C1 (stereo not drawn) ?
Pf growth 96h: 14%; AmpC no deterg: 5%; AmpC detergent: -3%; AMA1-RON2 inh: -1%; HCV inh: inconclusive; Pf growth 48h: 21%

How did COc1ccc(CCNCC(C)c2ccccc2)cc1 (stereo not drawn) do in these assays?
Pf growth 96h: 18%; AmpC no deterg: -23%; AmpC detergent: 0%; AMA1-RON2 inh: 5%; HCV inh: 29%; Pf growth 48h: 18%

Results for CN1C(=O)N(CC(=O)Nc2cccc(S(=O)(=O)N(C)c3ccccc3)c2)C(=O)C12CCCCC2 ?
Pf growth 96h: inconclusive; AmpC no deterg: 0%; AmpC detergent: 0%; AMA1-RON2 inh: -1%; HCV inh: 4µM*; Pf growth 48h: 15µM*

How did COc1ccc(Sc2ccc(NC(=O)c3ccccc3Cl)cc2C#N)cc1 do in these assays?
Pf growth 96h: 13%; AmpC no deterg: 54%; AmpC detergent: 2%; AMA1-RON2 inh: 2%; HCV inh: 11µM*; Pf growth 48h: 17%

How did O=C(CN1CCCN(S(=O)(=O)c2ccc(Br)cc2)CC1)Nc1cccc(C(F)(F)F)c1 do in these assays?
AmpC detergent: 2%

Results for COc1ccc(OC)c(S(=O)(=O)N2CCC(c3nc4ccccc4[nH]3)CC2)c1 ?
Pf growth 96h: 10µM*; AmpC no deterg: -34%; AmpC detergent: -9%; AMA1-RON2 inh: -10%; HCV inh: 0%; Pf growth 48h: inconclusive

What do the screens show for `COc1cc(C(=S)N2CCOCC2)ccc1OS(=O)(=O)c1ccccc1[N+](=O)[O-]`?
Pf growth 96h: 51%; AmpC no deterg: -14%; AmpC detergent: -18%; AMA1-RON2 inh: -20%; HCV inh: -11%; Pf growth 48h: -9%

How did COc1ccc(NS(=O)(=O)c2cc(NC(=O)Cc3n[nH]c(=O)c4ccccc34)ccc2OC)cc1 do in these assays?
AMA1-RON2 inh: -12%[11.6 µM]; HCV inh: inconclusive

What do the screens show for `O=C(Nc1cccc(Cl)c1)Nc1csc([N+](=O)[O-])c1`?
Pf growth 96h: 2.6µM*; AmpC no deterg: -52%; AmpC detergent: 8%; AMA1-RON2 inh: -27%; HCV inh: inconclusive; Pf growth 48h: 3.7µM*

How did Cc1ccc2nc(-c3ccccc3)cc(C(=O)N(C)CC(=O)Nc3ccccc3Br)c2c1 do in these assays?
Pf growth 96h: inconclusive; AmpC no deterg: -17%; AmpC detergent: -18%; AMA1-RON2 inh: -9%; HCV inh: inconclusive; Pf growth 48h: 13µM*

How did CC(=O)Nc1nc(-c2ccccc2)nc(-c2ccccc2OC(C)=O)n1 do in these assays?
Pf growth 96h: inconclusive; AmpC no deterg: 46%; AmpC detergent: -20%; AMA1-RON2 inh: 0%; HCV inh: 2.8µM*; Pf growth 48h: inconclusive

How did O=C(Nc1ccncc1)Nc1cccc(Cl)c1Cl do in these assays?
Pf growth 96h: -3%; AmpC no deterg: -47%; AmpC detergent: inconclusive; AMA1-RON2 inh: -4%; HCV inh: 6.3µM*; Pf growth 48h: inconclusive

What do the screens show for `CC(C)C[C@H](NC(=O)c1nc[nH]c1C(=O)NCCCCCNC(=O)OC(C)(C)C)C(=O)OC(C)(C)C`?
Pf growth 96h: inconclusive; AmpC no deterg: 182%; AmpC detergent: 8%; AMA1-RON2 inh: 149%; HCV inh: -19%; Pf growth 48h: 7.4µM*

Results for COc1cc(/C=C/c2nc3ccccc3c(=O)n2-c2cccc(O)c2)ccc1O ?
Pf growth 96h: -26%; AmpC no deterg: -29%; AmpC detergent: 4%; AMA1-RON2 inh: 8%; HCV inh: inconclusive; Pf growth 48h: 0%

Results for O=C(NC(Cc1ccccc1)c1nc2ccccc2[nH]1)C1CC(=O)N(c2ccc3c(c2)OCCO3)C1 (stereo not drawn) ?
Pf growth 96h: 2.9µM*; AmpC no deterg: -18%; AmpC detergent: 3%; AMA1-RON2 inh: 22%; HCV inh: -5%; Pf growth 48h: 0%

How did O=S(=O)(NCc1nc2cccnc2n1Cc1ccccc1Cl)c1ccc2c(c1)CCCC2 do in these assays?
AmpC detergent: 5%

Results for CC(=O)c1ccc(NC(=O)c2cc(CC(C)C)on2)cc1 ?
Pf growth 96h: 27%; AmpC no deterg: 50µM*; AmpC detergent: inconclusive; AMA1-RON2 inh: 16%; HCV inh: 17%; Pf growth 48h: 85%

How did CCOc1ccc(C(c2c(O)cc(C)n(Cc3ccco3)c2=O)N2CCN(C)CC2)cc1 (stereo not drawn) do in these assays?
AmpC detergent: 20%

What do the screens show for `O=C(c1ccccn1)N(Cc1cccs1)C1(C(=O)NC2CCCCC2)CCCCC1`?
Pf growth 96h: 56%; AmpC no deterg: 50%; AmpC detergent: 4%; AMA1-RON2 inh: 5%; HCV inh: 11µM*; Pf growth 48h: -28%

How did Cc1ccc2c(c1)CCCN2CC(=O)Nc1cc(S(=O)(=O)N2CCCC2)ccc1Cl do in these assays?
Pf growth 96h: 4.7µM*; AmpC no deterg: -11%; AmpC detergent: 0%; AMA1-RON2 inh: -9%; HCV inh: inconclusive; Pf growth 48h: 10µM*

Results for CCOc1ccccc1NC(=O)c1nnn(CC(=O)Nc2ccc(OC)c(OC)c2)c1N ?
AmpC detergent: -5%

What do the screens show for `O=C(NCc1ccco1)C(c1ccncc1)N(C(=O)Cc1cccs1)c1ccccc1` (stereo not drawn)?
Pf growth 96h: 9%; AmpC no deterg: 1%; AmpC detergent: -5%; AMA1-RON2 inh: -10%; HCV inh: 6%; Pf growth 48h: -17%
